Rows were chosen to be rich in hits. Some 4.2% of all compounds tested hit in one or more screens of this group.
esBAF inh – inhibitors of esBAF chromatin remodeling in mouse ES cells; Bmi1-luciferase knock-in reporter, 24 h; 100% = twice the neutral-well signal; reporter increase, % at 12.5 µM; AID 602393; 350,000 compounds, 2% hits; in the data active means activation above about 40%;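 further: a rise in the Bmi1 reporter signal indicates esBAF inhibition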
Wnt act – activates Wnt/beta-catenin signaling in a reporter cell assay; activator, plate reader; activation, % at 9.35 µM; 300,000 compounds, 1.2% hits; in the data active means activation above about 30%, passing the limit was not always enough
AHR activator – activators of human aryl hydrocarbon receptor. AHR-responsive luciferase reporter cells, luminescence. activation, % at 5 µM. 320,000 compounds, 2.5% hits. AID 2796. P35869; in the data active means activation above about 47%
Target sequence (P35869 whole entry, looked up): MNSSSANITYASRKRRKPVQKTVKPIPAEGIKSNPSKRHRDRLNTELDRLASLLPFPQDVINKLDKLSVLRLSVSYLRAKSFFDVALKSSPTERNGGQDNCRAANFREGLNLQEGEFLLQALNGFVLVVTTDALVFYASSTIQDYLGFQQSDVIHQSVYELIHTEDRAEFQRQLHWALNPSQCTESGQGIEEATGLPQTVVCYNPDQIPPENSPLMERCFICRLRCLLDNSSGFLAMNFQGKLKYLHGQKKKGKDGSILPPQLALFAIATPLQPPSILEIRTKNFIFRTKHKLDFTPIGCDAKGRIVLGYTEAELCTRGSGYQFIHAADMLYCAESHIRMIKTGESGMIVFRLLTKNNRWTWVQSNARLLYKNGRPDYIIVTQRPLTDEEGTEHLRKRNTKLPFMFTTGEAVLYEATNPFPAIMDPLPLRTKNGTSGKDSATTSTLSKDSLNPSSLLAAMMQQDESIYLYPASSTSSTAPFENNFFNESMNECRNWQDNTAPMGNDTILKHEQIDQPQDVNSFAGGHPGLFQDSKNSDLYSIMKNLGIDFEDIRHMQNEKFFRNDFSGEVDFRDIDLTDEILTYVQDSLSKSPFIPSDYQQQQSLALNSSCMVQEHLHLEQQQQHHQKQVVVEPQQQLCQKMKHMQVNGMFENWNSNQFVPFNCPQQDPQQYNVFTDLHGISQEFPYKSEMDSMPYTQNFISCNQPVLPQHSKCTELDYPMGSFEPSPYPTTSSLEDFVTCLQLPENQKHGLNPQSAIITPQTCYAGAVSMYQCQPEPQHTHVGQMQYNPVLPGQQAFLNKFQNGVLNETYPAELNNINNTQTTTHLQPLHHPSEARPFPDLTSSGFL
MITF act – activators of MITF-driven TRPM1 promoter activity in SK-MEL-5 cells; activation, % at 12.5 µM; 300,000 compounds, 0.75% hits; SK-MEL-5 TRPM1-promoter luciferase, 24 h; % of positive control, neutral wells = 0; AID 588334;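 active means mean activation of at least 80% with every replicate also reaching 80%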
GAA850 FXN act – activators of GAA850 frataxin (FXN) promoter. HEK293 lucGAA850 FXN promoter luciferase reporter, 24 h; percent of 10 µM SAHA response. activation, % at 6 µM. 360,000 compounds, 0.56% hits. AID 540364;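 active means activation above the average of all compounds screened plus 3 SD, cutoff fixed separately per campaign, cut at about 7.5% in these data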
Numbers stand for hits; i = inactive; ? = inconclusive; nt = not tested or not shown.

SMILES | esBAF inh | Wnt act | AHR activator | MITF act | GAA850 FXN act
CCc1ccc(N2Cc3ccccc3C2)cc1 | nt | i | i | 86 | i
O=C1c2ccccc2C(=O)C1c1nccc2ccccc12 | i | nt | 51.2 | i | i
COc1ccc(C(=Cc2ccccc2)C(=O)O)cc1 | i | i | nt | i | i
O=C1Nc2ccc(Br)cc2C12NNc1ccccc1O2 (stereo not drawn) | i | i | 60.4 | i | i
C[C@@H]1CN([C@H](C)CO)C(=O)c2cc(C#CC3CCCCC3)cnc2O[C@@H]1CN(C)S(=O)(=O)c1ccccc1 | i | nt | nt | nt | nt
C/C(=N/NC(=O)c1cccs1)c1cccc(N)c1 | i | i | i | i | i
NC(=S)N/N=C/c1ccc(-c2ccc(Cl)c(Cl)c2)o1 | i | nt | 48 | i | i
CCOc1ccc(-c2c(C(=O)N/N=C/c3ccc(C)cc3)nnn2-c2nonc2N)cc1 | i | i | i | nt | i
COC(=O)c1ccc(CSC2=NC[C@@H]3[C@@H]4C(=O)N(Cc5ccccc5)C(=O)[C@@H]4[C@](C)(C(=O)OC)N23)cc1 | i | i | nt | i | i
c1cncc(-c2noc(-c3cccc4ccccc34)n2)c1 | 57.8 | i | 59.3 | i | i
COCCCNC(=O)c1cc2c(-c3cccc(OC)c3)nn(C)c2s1 | i | i | i | i | i
Cc1cc(/C=N/NC(=O)c2cccc(F)c2)c(C)n1-c1ccccc1 | nt | ? | i | i | i
COc1ccc(NC(=O)c2onc(C)c2Cl)cc1 | 45.9 | i | i | i | i
COc1cc(NC(=O)COc2ccc(Cl)cc2)ccc1-c1cc2ccccc2oc1=O | nt | i | 55 | i | i
CCCC(=O)Nc1sc(C(=O)Nc2cccc(N)c2)c(C)c1C(=O)OC | i | 37 | i | i | i
COc1ccc(-c2ccc(SCC(=O)N3CC(=O)Nc4ccccc43)nn2)cc1 | 49.3 | i | i | i | i
COc1ccc(NC(=O)NS(=O)(=O)c2ccc(C)cc2)cc1OC | i | 32 | i | i | i
COc1ccc(Cl)cc1NC(=O)CN(C)C(=O)c1sc2ccccc2c1Cl | i | i | i | i | i
CC(=O)c1c(C)[nH]c(C(=O)Nc2ccccc2N2CCOCC2)c1C | i | i | 71.5 | i | i
C[C@@H]1CCCCO[C@@H](CN(C)C(=O)C2CCCCC2)[C@@H](C)CN([C@@H](C)CO)C(=O)c2cc(NC(=O)Cc3ccccc3)ccc2O1 | i | nt | nt | nt | nt
O=C(N/N=C/c1ccncc1)c1cccs1 | i | nt | i | i | i
O=C(N/N=C/c1cn(-c2ccccc2)nc1-c1ccc2c(c1)OCCO2)c1ccncc1 | 53 | i | i | i | i
CN1c2ccsc2/C(=N/Nc2ccccc2)CS1(=O)=O | 57.8 | i | 73.8 | i | i
COc1ccccc1C(=O)N/N=C/c1ccc(Cl)s1 | nt | i | 48.8 | i | i
CN(C)C(=O)C[C@@H]1CC[C@@H]2[C@@H](COc3ccc(NC(=O)NCc4ccccc4)cc3C(=O)N2C)O1 | i | nt | nt | nt | nt
SMILES | esBAF inh | Wnt act | AHR activator | MITF act | GAA850 FXN act
COc1cccc(S(=O)(=O)N(C)C[C@H]2Oc3ncc(-c4cccc(C(=O)N(C)C)c4)cc3C(=O)N([C@H](C)CO)C[C@H]2C)c1 | i | nt | nt | nt | nt
C[C@@H]1CCCCO[C@@H](CN(C)S(=O)(=O)c2ccc(Cl)cc2)[C@H](C)CN([C@H](C)CO)C(=O)c2cc(NC(=O)NC3CCCCC3)ccc2O1 | i | nt | nt | nt | nt
COCCOC(=O)c1[nH]c2c(c1C)C(=O)CC(c1ccco1)C2 (stereo not drawn) | i | i | 56 | nt | i
O=C(NCc1ccco1)c1sc2ccccc2c1Cl | 48.9 | nt | i | i | i
Cc1ccc(S(=O)(=O)Nc2cccc3c2O[C@@H](CN(C)C)[C@@H](C)CN([C@H](C)CO)C3=O)cc1 | i | nt | nt | nt | nt
CO[C@@H]1CN(C)C(=O)c2ccc(NC(=O)C3CCCCC3)cc2OC[C@H](C)NC[C@@H]1C | i | nt | nt | nt | nt
Cc1ccc(C(=O)N/N=C\c2ccncc2)s1 | i | i | 55 | i | i
O=C(C[C@H]1CC[C@H]2[C@@H](COC[C@H](O)CN2C(=O)Nc2cc(Cl)cc(Cl)c2)O1)N1CCCCC1 | i | nt | nt | nt | nt
COC(=O)C[C@@H]1C[C@@H]2c3cc(NC(=O)Nc4ccccc4F)ccc3O[C@@H]2[C@@H](CO)O1 | i | nt | nt | nt | nt
O=C(Nc1nc2ccccc2[nH]1)c1cccs1 | i | 46 | i | i | i
CCN1C(=O)[C@H]2[C@@H](c3ccc(C)cc3)N3C(=O)N(c4cccc(Br)c4)C(=O)[C@@]3(C)[C@H]2C1=O | i | i | nt | i | i
CCCOc1ccc(-c2c(C(=O)N/N=C(\C)c3cccnc3)nnn2-c2nonc2N)cc1 | i | i | 56 | i | i
C[C@@H]1CCCCO[C@@H](CN(C)C(=O)NC2CCCCC2)[C@H](C)CN([C@H](C)CO)C(=O)c2cc(NS(=O)(=O)c3cccs3)ccc2O1 | i | nt | nt | nt | nt
Cc1cc(C)c(C#N)c(OCC(=O)Nc2ccccc2)n1 | i | nt | i | i | i
CCCNC(=O)Nc1ccc2c(c1)C(=O)N(C)[C@@H]1CC[C@H](CC(=O)NCCCN(C)C)O[C@@H]1CO2 | i | nt | nt | nt | nt
CC(=O)NCCc1cnc[nH]1 | i | i | i | i | 10
CN(C)CCCNC(=O)C[C@@H]1CC[C@@H](NC(=O)c2ccccc2F)[C@H](CO)O1 | i | nt | nt | nt | nt
O=C(Cc1ccccc1)NCCc1cnc[nH]1 | i | i | i | i | i
CNC[C@@H]1OCCCC[C@H](C)Oc2ccc(NS(=O)(=O)c3ccc(OC)cc3)cc2C(=O)N([C@@H](C)CO)C[C@@H]1C | i | nt | nt | nt | nt
O=C(Nn1cnc2ccccc2c1=O)c1ccccc1Cl | i | nt | i | i | i
CC1CCc2sc(C(=O)NCC3CCCO3)cc2C1 (stereo not drawn) | i | 40 | nt | 101 | i
C[C@@H]1CN([C@@H](C)CO)C(=O)c2cc(NC(=O)Cn3cnnn3)ccc2O[C@H]1CN(C)C(=O)NC1CCCCC1 | i | nt | nt | nt | nt
O=C(N=Nc1c(O)n(C2OC(=O)c3ccccc32)c2ccccc12)c1ccco1 (stereo not drawn) | nt | nt | i | nt | nt
C[C@@H]1CN([C@H](C)CO)C(=O)c2cc(C#C[C@@H](C)O)cnc2O[C@@H]1CN(C)Cc1ccccn1 | i | nt | nt | nt | nt
CO[C@@H](CN(C)C(=O)C1CCOCC1)[C@@H](C)CN(C(=O)Nc1ccc(F)cc1)[C@@H](C)CO | i | nt | nt | nt | nt

Screening results (PubChem)
